Reference: PubChem BioAssay
Active and inactive are the calls of the source.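 How the source made its calls, unless noted: active means inhibition of the reporter signal at or above 50%; inactive means inhibition below 50%.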

How the values were obtained:
[1] = inhibitors of TNFa-induced NFkB p65 translocation, primary screen, imaging, HUVEC, MLSMR starter and 10KST1 sets (AID 438;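 active means inhibition above 20% together with a positive visual image hit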;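 further: compound added about 3h40 before a 20 min TNFalpha stimulation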;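 on inhibition: signal is the nuclear over cytoplasmic p65 intensity ratio per well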); details: HUVEC TNFa-induced p65 nuclear translocation; cell count: measured here: nuclei count (cytotoxicity indicator), at 2.08 µM; inhibition: at 2 µM, stronger effect = higher value, 0% TNFa-plus-vehicle, 100% no-TNFa wells
[2] = inhibitors of mutant huntingtin aggregation, primary screen, imaging, exon1htt(103Q)mCFP cells, high-content imaging (AID 483;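 active means visual image review flags a hit and inhibition of aggregation exceeds 20%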;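 further: compound exposure lasted 3 days before fixation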;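 on nuclei count: percent of the per-plate median nuclei count of sample wells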); details: exon1htt(103Q)mCFP cell line, aggregate imaging, at 2 µM; inhibition of aggregation: stronger effect = higher value; nuclei count: measured here: cell count, toxicity
[3] = inhibitors of E-selectin induction by TNFa, primary screen, imaging, HUVEC, immunofluorescence, MLSMR starter and 10KST1 sets (AID 487;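 active means visually confirmed hit in the image check and inhibition above 20%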;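 on inhibition: signal is fraction of cell area covered by stained E-selectin grains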;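 on nuclei count: 100% = median nuclei count of all wells on the same plate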); details: HUVEC TNFalpha-induced E-selectin immunofluorescence imaging, at 2 µM; inhibition: stronger effect = higher value; nuclei count: measured here: cell number, toxicity
[4] = target: Voltage-gated potassium channel subunit beta-2 (Rattus norvegicus) (UniProt P62483); assay: KvBeta enzyme negative modulators, primary screen, biochemical, NADPH fluorescence (AID 622;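 active means fluorescence slope higher than the sample average by over 3 SD, cut at about -0.22 in these data, passing the limit was not always enough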;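 further: slope of raw intensity against log time taken from 70 to 1610 s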); details: recombinant KvBeta, 4-cyanobenzaldehyde reduction, at 10 µM, stronger effect = higher value
[5] = target: Voltage-gated potassium channel subunit beta-2 (Rattus norvegicus) (UniProt P62483); assay: KvBeta positive modulators, primary screen, biochemical, NADPH fluorescence (AID 623;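 active means NADPH fluorescence slope more negative than the mean of all samples by about 3 SD, 99.7% confidence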;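 further: fluorescence intensity change per second fitted from 20 to 320 s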); details: Recombinant KvBeta, NADPH fluorescence decrease slope, 10 min; at 10 µM; stronger effect = lower value
[6] = target: Alpha-2C adrenergic receptor (Homo sapiens) (UniProt P18825); assay: modulators of alpha2C/GIRK thallium flux, primary screen, cell-based, HEK293 alpha2C/GIRK1/2 (AID 624;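 active means fluorescence slope after compound addition differing from the mean of all screened samples at 99.7% confidence, in either direction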;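 further: slope of fluorescence ratio to pre-addition baseline per second over 15 to 24 s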); details: thallium flux BTC fluorescence, at 10 µM, actives lie on both sides
[7] = inhibitors of Sendai virus-induced IRF3 signaling, primary screen, TLR/RLR signaling modifier project, cell-based, Sendai virus stimulus, luciferase, 10K MLSCN set (AID 602276;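 active means inhibition at or above 50% at 10 µM; inactive means inhibition below 50%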;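 further: firefly luciferase from ISG56 promoter only with Renilla not read in this screen; 0% = Sendai virus plus DMSO and 100% = medium plus DMSO without virus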); details: HEK293 RL24 IRF3 luciferase reporter, at 10 µM, stronger effect = higher value
[8] = inhibitors of poly I:C-induced TLR3 signaling, primary screen, cell-based, poly I:C stimulus, luciferase, 10K MLSCN set (AID 602277); details: HEK293-TLR3 RL24 IRF3 luciferase reporter, at 10 µM, stronger effect = higher value

Voltage-gated potassium channel subunit beta-2 (Rattus norvegicus), sequence (P62483 whole entry, looked up): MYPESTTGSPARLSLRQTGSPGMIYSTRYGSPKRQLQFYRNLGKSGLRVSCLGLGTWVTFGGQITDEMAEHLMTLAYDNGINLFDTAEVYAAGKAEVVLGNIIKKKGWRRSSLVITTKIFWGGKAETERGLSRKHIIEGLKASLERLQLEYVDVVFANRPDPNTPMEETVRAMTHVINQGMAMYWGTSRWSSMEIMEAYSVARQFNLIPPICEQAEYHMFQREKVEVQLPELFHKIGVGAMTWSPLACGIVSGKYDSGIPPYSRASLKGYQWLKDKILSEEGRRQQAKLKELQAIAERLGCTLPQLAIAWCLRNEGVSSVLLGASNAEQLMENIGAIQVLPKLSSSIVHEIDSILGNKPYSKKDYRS
Alpha-2C adrenergic receptor (Homo sapiens), sequence (P18825 whole entry, looked up): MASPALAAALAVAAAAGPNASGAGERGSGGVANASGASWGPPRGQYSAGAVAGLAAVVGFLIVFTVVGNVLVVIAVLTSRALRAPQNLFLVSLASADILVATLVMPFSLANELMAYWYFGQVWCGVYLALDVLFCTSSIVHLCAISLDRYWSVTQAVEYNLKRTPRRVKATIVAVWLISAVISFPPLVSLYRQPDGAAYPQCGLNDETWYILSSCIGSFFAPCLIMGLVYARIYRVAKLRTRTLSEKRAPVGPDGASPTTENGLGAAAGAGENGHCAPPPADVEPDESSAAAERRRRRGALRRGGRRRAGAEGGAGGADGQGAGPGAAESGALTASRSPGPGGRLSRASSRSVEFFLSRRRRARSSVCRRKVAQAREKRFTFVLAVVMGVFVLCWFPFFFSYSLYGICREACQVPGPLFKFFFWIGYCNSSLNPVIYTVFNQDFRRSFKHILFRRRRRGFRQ

SMILES | cell count [1] | inhibition [1] | inhibition of aggregation [2] | nuclei count [2] [%] | inhibition [3] | nuclei count [3] [%] | fluorescence slope [4] | NADPH fluorescence slope [5] | slope [6] | inhibition [7] | inhibition [8]
CCCc1cc(C(=O)Nc2ccccc2SC)no1 | 849 | 5.8% (inactive) | -12.6% (inactive) | 108 | -35.7% (inactive) | 121 | -0.597 (inactive) | -2.4e-05 (inactive) | 0.00474 (inactive) | -22% (inactive) | -51.6% (inactive)
Cc1c(NC(=O)C(C)OC(=O)c2cc3c4ccccc4n(C)c3s2)c(=O)n(-c2ccccc2)n1C (stereo not drawn) | 405 | -1.3% (inactive) | -35.1% (inactive) | 67.6 | -1.3% (inactive) | 107 | -0.481 (inactive) | -3.8e-06 (inactive) | 0.0038 (inactive) | 25.6% (inactive) | 34.4% (inactive)
O=C(Cn1cc2c(n1)CCCC2)NCCc1ccccc1 | 792 | -3.7% (inactive) | 0.9% (inactive) | 106 | -47.8% (inactive) | 118 | -0.428 (inactive) | -2.6e-05 (inactive) | 0.00628 (inactive) | 5.6% (inactive) | 31.9% (inactive)
CCc1ccc(N(CC(=O)NC2CCCC2)S(=O)(=O)c2c(C)noc2C)cc1 | 720 | -0.8% (inactive) | -6% (inactive) | 97.9 | -48.7% (inactive) | 102 | -0.569 (inactive) | -4.6e-05 (inactive) | 0.00649 (inactive) | 4.77% (inactive) | 37.7% (inactive)
O=C(Cn1ncc2c1-c1ccccc1OC2)N1CCc2ccccc21 | 678 | 4.4% (inactive) | 10.6% (inactive) | 84.5 | 4.3% (inactive) | 108 | -0.587 (inactive) | 6e-06 (inactive) | 0.00757 (inactive) | 5.8% (inactive) | 1.51% (inactive)
O=C(c1ccccc1Oc1nnnn1-c1ccccc1)N1CCOCC1 | 315 | -0.9% (inactive) | -13.9% (inactive) | 107 | -73.9% (inactive) | 113 | -0.269 (inactive) | 2e-05 (inactive) | 0.00699 (inactive) | 9.07% (inactive) | 21.2% (inactive)
Cc1cccc(CCNC(=O)C2CCCN(S(=O)(=O)c3cnc[nH]3)C2)c1 (stereo not drawn) | 518 | 16.1% (inactive) | 21.6% (inactive) | 89.8 | -107% (inactive) | 107 | -0.523 (inactive) | 6.1e-06 (inactive) | 0.0065 (inactive) | 30.1% (inactive) | 8.46% (inactive)
Cc1noc(C)c1S(=O)(=O)N1CCCC(C(=O)NCCc2ccc(Cl)cc2)C1 (stereo not drawn) | 402 | 7.3% (inactive) | -8.8% (inactive) | 107 | -78.1% (inactive) | 106 | -0.471 (inactive) | -0.000191 (inactive) | 0.00592 (inactive) | 11.6% (inactive) | 7.58% (inactive)
O=C(CCN1C(=O)COc2ccccc21)N1CCN(c2ccccn2)CC1 | 690 | -8.6% (inactive) | -0.4% (inactive) | 101 | -176% (inactive) | 132 | -0.591 (inactive) | 5.1e-07 (inactive) | 0.00618 (inactive) | 10.4% (inactive) | 14.6% (inactive)
CNC(=O)CN(c1ccc(C(C)C)cc1)S(C)(=O)=O | 372 | -0.8% (inactive) | -4.8% (inactive) | 114 | 24.1% (inactive) | 114 | -0.397 (inactive) | 1.3e-05 (inactive) | 0.00372 (inactive) | 11% (inactive) | 35.7% (inactive)
CN(CCc1ccccn1)C(=O)CCNC(=O)Cn1cnc2ccccc2c1=O | 202 | -7.4% (inactive) | -4.7% (inactive) | 99.5 | -6.6% (inactive) | 110 | -0.611 (inactive) | 1.1e-05 (inactive) | 0.00589 (inactive) | 13.8% (inactive) | 14.4% (inactive)
CCOC(=O)c1c(C)[nH]c(C(=O)COC(=O)c2ccc(F)c(S(=O)(=O)N3CCOCC3)c2)c1C | 376 | 4.8% (inactive) | -173% (inactive) | 6.6 | -27.2% (inactive) | 105 | -0.6 (inactive) | -5.1e-05 (inactive) | 0.00426 (inactive) | 5.38% (inactive) | 13.3% (inactive)
CC(NC(=O)c1cc2c(=O)n(C)c3ccccc3c2n1C)c1ccc2c(c1)OCCO2 (stereo not drawn) | 798 | -4.4% (inactive) | 3.3% (inactive) | 139 | -41.1% (inactive) | 107 | -0.623 (inactive) | -2.2e-05 (inactive) | 0.00677 (inactive) | 4.73% (inactive) | 4.98% (inactive)
CC(=O)N(C(C)=O)c1cccc2c(N(C(C)=O)C(C)=O)cccc12 | 450 | -10.7% (inactive) | 26.2% (inactive) | 44.9 | -28.6% (inactive) | 87.9 | -0.431 (inactive) | -5.3e-05 (inactive) | 0.00429 (inactive) | 12.7% (inactive) | 31.6% (inactive)
CCCc1cc(=O)[nH]c(SCc2ccccc2)n1 | 651 | 6.7% (inactive) | -3.9% (inactive) | 99.8 | -110% (inactive) | 101 | -0.6 (inactive) | -1.1e-07 (inactive) | 0.00614 (inactive) | 9.4% (inactive) | 30% (inactive)
CC(C)C(NC(=O)c1ccccc1NC(=O)c1ccco1)C(=O)O (stereo not drawn) | 368 | 1.7% (inactive) | -3.4% (inactive) | 103 | -32.6% (inactive) | 115 | -0.622 (inactive) | -3.3e-05 (inactive) | 0.00599 (inactive) | 19% (inactive) | 21.5% (inactive)
CCCCS(=O)(=O)NC1=NCN(C2CCN(Cc3ccccc3)CC2)CN1 | 378 | -2.1% (inactive) | 17.7% (inactive) | 97.1 | -23.1% (inactive) | 113 | -0.572 (inactive) | -9.6e-05 (inactive) | 0.00667 (inactive) | 4.05% (inactive) | 18.7% (inactive)
CCOC(=O)N1CCC(N2C(=O)c3ccc(C(=O)NCc4ccco4)cc3C2=O)CC1 | 646 | -6.1% (inactive) | 0.7% (inactive) | 96.3 | -40.8% (inactive) | 126 | -0.59 (inactive) | -2.2e-06 (inactive) | 0.00518 (inactive) | 7.39% (inactive) | 26.2% (inactive)
CCN(CC)c1ccc(NC(=O)c2nc3nc(C)cc(C(F)F)n3n2)cc1 | 650 | -1.9% (inactive) | 14.6% (inactive) | 98.5 | -10.1% (inactive) | 114 | -0.535 (inactive) | -3.4e-05 (inactive) | 0.00747 (inactive) | 21.5% (inactive) | -6.45% (inactive)
CN1CCc2nc(SCCOc3ccccc3)c(C#N)cc2C1 | 319 | -4% (inactive) | 0% (inactive) | 93.7 | -44.8% (inactive) | 114 | -0.346 (inactive) | -9.3e-07 (inactive) | 0.00342 (inactive) | -2.8% (inactive) | 2.79% (inactive)
Cc1ccc(-c2noc(CCC(=O)NC3CCCc4ccccc43)n2)cc1 (stereo not drawn) | 377 | -2% (inactive) | 5.2% (inactive) | 108 | -27.6% (inactive) | 85.8 | -0.411 (inactive) | -3.2e-05 (inactive) | 0.00255 (inactive) | 19.1% (inactive) | 18.8% (inactive)
CCOC(=O)Cc1c(C)c2c(O)cc(O)cc2oc1=O | 450 | 9% (inactive) | -19.7% (inactive) | 111 |  | 150 | -0.0503 (inactive) | 6.3e-06 (inactive) | 0.00591 (inactive) | 15.2% (inactive) | 9.57% (inactive)
CCn1c(=O)cc(OCC(=O)NC2CCCCC2)c2ccccc21 | 336 | 22.2% (inactive) | -2.9% (inactive) | 110 | -15.3% (inactive) | 113 | -0.263 (inactive) | 1.1e-05 (inactive) | 0.00609 (inactive) | 1.11% (inactive) | 23.9% (inactive)
CCOC(=O)c1cnn(-c2cc(C)c3cc(C)cc(C)c3n2)c1N | 494 | 9% (inactive) | -9.8% (inactive) | 110 |  | 152 | -0.545 (inactive) | 2e-05 (inactive) | 0.00906 (inactive) | -17.1% (inactive) | -21.2% (inactive)
COc1cc(OC)cc(-c2nc(N)n[nH]2)c1 | 455 | 3.7% (inactive) | 0% (inactive) | 105 | -33% (inactive) | 104 | -0.411 (inactive) | -5.5e-05 (inactive) | 0.00517 (inactive) | 10.7% (inactive) | 12% (inactive)
Cn1c(=O)c2c(nc(NCCNC(=O)c3ccco3)n2Cc2ccccc2Cl)n(C)c1=O | 424 | 7.1% (inactive) | 1.7% (inactive) | 98.3 |  | 136 | -0.354 (inactive) | -2.6e-05 (inactive) | 0.00598 (inactive) | -7.85% (inactive) | 2.32% (inactive)
COc1ccc(-c2nnc(SCC(=O)NC(=O)NCc3ccco3)o2)cc1 | 417 | 5.6% (inactive) | -7.4% (inactive) | 102 |  | 157 | -0.455 (inactive) | 9.2e-05 (inactive) | 0.00577 (inactive) | 18.6% (inactive) | 24.4% (inactive)
